Each sequence was assayed on VDR:RXRa (NR concentration 270 nM, RXRa partner concentration 90 nM) (assay: PBM binding z-score (relative to random genomic background probes); higher = stronger binding; sequences stand for … in GC…GCGATTGACAGCGTAGAATGAAGG).
Description: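 Protein-binding microarray (Agilent 4x180K custom design, double-stranded 60-nt probes: 5' GC cap, 34-nt variable region, 24-nt constant primer region; full probe sequence given). Purified or IVT nuclear receptor:RXRα heterodimers (3:1 NR:RXRα, mostly 270:90 nM) or homodimers were incubated for 1 h in PBS with 2% milk and no ligand, then detected with Alexa488 antibodies. Fluorescence from o1-orientation probes (~5 replicates averaged) was converted to z-scores against 500 random hg19 background probes. Variable regions are seed direct-repeat (DR0–DR5) sites, all their single-nucleotide variants and half-site ablations.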

Sequence | PBM binding z-score
ACTCGGAGGACAAAGATCAGAGCTACGCCAGTGA | -0.289
CGTCCAAGGTGAAAGGTCAGTGAAGAGATGACGG | 3.69
AGACCGAGGGCACGCTGAGTTGATAGCAGAGTAG | 2.21
ACTATTAGTTGACTTCGGGCAACCGATACGACGC | 0.179
ACTAGCAGGCCAAATTTGGGTCACTCAAACAAAG | 0.734
CAAACTAGGTCACAGAGGTCAAGGTCCGTGCGTA | 7.73
TCATATAGGTAAACAGATGAAAGTCCGTAAGTTA | 1.17
TCATATAGGTCAACAGGTGAAAGTCCGTAAGTTA | 4.41
AGATGTAGGTTATCGGGTCATTCAGTTTGCGCAT | 5.35
TCATATAGGCAAAGGTGAAAGTCGAACGATATGA | 0.976
TCTATTAGTTGAGTAGGGCAACCGAAACAGCGGA | -0.07
ATCTCTAGGTAAAGATAATTCAGTGAATGCAAAT | 0.0441
TCTGCTAGGTCACCGATGGTCAGCTAATCTGCTA | 2.17
CCTTACGGGTCACTCCAGGTAATAGCATCGGAGT | 3.08
TCTTGTAGATCAAAGGTTAACAAAGCCGAAGCCT | 2.09
CTCGAAAGGTCGTACTCAGGTGAGTATACCAAAC | 3.52
TAGCCTAGGGCATGGGCCAGTATACCACGCGAAC | -0.452
TCTCGGAGGACACGAAAGGACAGAGCTCGACATC | -0.146
ACTAGCAGGCCATGGGTCACTCAAGATTAGTCCG | 0.6
CAAACTAGGTCAATGGTCAAAGTCGAGCCAACCA | 1.67

Sequence | PBM binding z-score
GCTGCTAGGTCAGGTTGGTCAGCTTACGGGTACG | 0.539
TTACCAAGGTGAAGGTCTTTGATCCCTCTGTAGA | -0.00925
CCTACTGGGCCATTCAGCGGTCATTGATCATATG | -0.109
TCTAGCTGGCCAGAGGGTCACTCAAGAGGTACGG | 1.44
CCTCAGAGGACAGAAGGTCAGAGCTGTCCGCTTT | 1.07
CCGACTGGGGCATAAGGTTGCCATAAGCCAGCCC | -0.377
ATCGGAAGGTCGAAGGTGAGTATACCCACCCGAA | 1.5
TGAATGAGGTTATAAGATCAGGGAGCGTTGCAAA | 0.606
TCTTATAGGTAAACAGGTGAAAGTCCGTAAGTTA | 1.17
CCTTACGGGTAAAGGTTATAGCACGGGTGGTACG | 0.723
CAAACCAGGTCACCGGAAGGTCAAAGTCCGCATG | 6.39
CGTCCAAGGTCAATGCTAGGTCAGTCAAAGCATT | 5.1
TCTAGTTGGTCAAGGGTCACACACTCGAAATGCG | 4.32
CCTCGGTGGACAGAAGGTCAGAGCTGTCCGCTTT | 0.609
CCTAGTTGGTCAGGAGGTCACGCACCGGATATGA | 4.58
GCTATTGGTTGAAAGGGCAACCGAATGATTCTCG | 0.563
CGTCCAAGGTCAGAGAGGTCCGTGAATGCCGAGT | 4.73
GCTTGTAGATCAAGGTTATGAAAGACTAAGCTAA | 0.325
TTACCAAGGTGAGGGTCGTTGATCCCTCTGTAGA | 0.884
ACTAGTTGGTCGGCTGAGGTCACACACAATTCGG | 3.94
